About 2,000 (36%) of roughly 5,500 compounds were called active. Inconclusive results (about 18%) are left out. Rule as the data show it: active = normalized growth mostly below about 0.91 (no sharp cut-off); inconclusive = no clear call, values can overlap the other calls; inactive = mostly above about 0.92. The list shows a part of the results.
Assay: chemical genetic growth profiling, strain panel (AID 1159580);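 also: tested at 20 µM; growth read once vehicle control cultures reached saturation at 30 °C; 1 = growth at the plate median or of vehicle wells; lower values mean less growth of the strain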
Settings: S. cerevisiae deletion strains, growth OD

Measured: normalized growth

Nc1ccc(C(=O)O)c(O)c1 (tested in a mixture with another compound)
inactive: locus YBR021W, strain FUR4, active compounds read low 1 | locus YBR229C, strain ROT2, active compounds read low 0.988 | locus YCL029C, strain bik1, active compounds read low 0.993 | locus YDL035C, strain GPR1, active compounds read low 0.989 | locus YDL074C, strain BRE1, active compounds read low 1.01 | locus YDL101C, strain DUN1, active compounds read low 0.995 | locus YDL134C, strain PPH21, active compounds read low 0.994 | locus YDL185W, strain tfp1, active compounds read low 0.993 | locus YDL192W, strain arf1, active compounds read low 0.988 | locus YDR101C, strain arx1, active compounds read low 1.02 | locus YDR162C, strain NBP2, active compounds read low 0.995 | locus YDR318W, strain mcm21, active compounds read low 0.992 | locus YDR388W, active compounds read low 0.981 | locus YDR502C, strain sam2, active compounds read low 1.02 | locus YEL061C, strain CIN8, active compounds read low 0.994 | locus YER110C, active compounds read low 0.976 | locus YER155C, strain BEM2, active compounds read low 0.999 | locus YER167W, strain BCK2, active compounds read low 0.985 | locus YGL078C, strain dbp3, active compounds read low 0.992 | locus YGL086W, strain mad1, active compounds read low 1.03 | locus YGL248W, strain PDE1, active compounds read low 0.994 | locus YGR135W, strain pre9, active compounds read low 0.945 | locus YGR252W, strain gcn5, active compounds read low 0.963 | locus YHR030C, strain SLT2, active compounds read low 0.993 | locus YHR079C, strain IRE1 (second series), active compounds read low 0.98 | locus YHR094C, strain hxt1, active compounds read low 0.977 | locus YHR129C, strain ARP1, active compounds read low 0.998 | locus YHR200W, strain rpn10, active compounds read low 0.988 | locus YIL066C, strain RNR3, active compounds read low 0.996 | locus YIL073C, strain SPO22, active compounds read low 1.01 | locus YIL125W, strain kgd1, active compounds read low 0.988 | locus YIR030C, strain dcg1, active compounds read low 0.979 | locus YJL095W, strain BCK1, active compounds read low 1.02 | locus YJL134W, strain LCB3, active compounds read low 0.994 | locus YJL168C, strain set2, active compounds read low 0.976 | locus YJL187C, strain SWE1 (second series), active compounds read low 1.01 | locus YJR043C, strain POL32, active compounds read low 0.981 | locus YJR075W, strain HOC1, active compounds read low 0.988 | locus YKL009W, strain mrt4, active compounds read low 1 | locus YKL068W, active compounds read low 0.992 | locus YKL085W, strain MDH1 (second series), active compounds read low 0.984 | locus YKL085W, strain MDH1, active compounds read low 0.984 | locus YKL190W, strain CNB1, active compounds read low 0.998 | locus YKR001C, strain vps1, active compounds read low 0.998 | locus YLR039C, strain RIC1, active compounds read low 1.06 | locus YLR058C, strain SHM2, active compounds read low 0.989 | locus YLR102C, strain apc9, active compounds read low 0.983 | locus YLR262C, strain YPT6, active compounds read low 1.02 | locus YLR268W, strain sec22, active compounds read low 0.992 | locus YLR330W, strain CHS5, active compounds read low 0.994 | locus YLR342W, strain FKS1 (second series), active compounds read low 0.968 | locus YLR371W, strain rom2, active compounds read low 0.977 | locus YLR418C, strain cdc73, active compounds read low 0.957 | locus YML016C, strain PPZ1, active compounds read low 0.99 | locus YML032C, strain rad52, active compounds read low 0.994 | locus YML124C, strain tub3, active compounds read low 0.989 | locus YMR078C, strain ctf18, active compounds read low 0.978 | locus YMR223W, strain ubp8, active compounds read low 0.964 | locus YMR307W, strain GAS1, active compounds read low 0.909 | locus YNL067W, strain RPL9B, active compounds read low 1.02 | locus YNL128W, strain TEP1, active compounds read low 0.995 | locus YNL153C, strain GIM3, active compounds read low 1.04 | locus YNL233W, strain BNI4, active compounds read low 1.01 | locus YNL250W, strain rad50, active compounds read low 0.981 | locus YNL271C, strain bni1, active compounds read low 0.991 | locus YNL298W, strain CLA4, active compounds read low 0.983 | locus YNL307C, strain MCK1, active compounds read low 0.981 | locus YNR052C, strain pop2, active compounds read low 0.991 | locus YOL006C, strain TOP1, active compounds read low 1.08 | locus YOL012C, strain htz1 0.929 | locus YOL147C, strain pex11, active compounds read low 0.988 | locus YOR061W, strain CKA2, active compounds read low 0.993 | locus YOR069W, strain VPS5, active compounds read low 0.988 | locus YOR136W, strain idh2, active compounds read low 0.987 | locus YOR144C, strain elg1, active compounds read low 0.977 | locus YOR184W, strain ser1, active compounds read low 0.971 | locus YOR316C, strain cot1, active compounds read low 0.986 | locus YPR119W, strain clb2, active compounds read low 0.984 | locus YPR141C, strain kar3, active compounds read low 0.984 | locus YPR163C, strain tif3, active compounds read low 0.979 | locus YPR167C, strain met16, active compounds read low 0.981 | strain wtn01, active compounds read low 1.01

From PubChem BioAssay AID1159580 (chemical genetic matrix, 2015)
